Data published in PubChem BioAssay AID488857 (Sanford-Burnham Center for Chemical Genomics, 2010).
About 560 (40%) of roughly 1,400 compounds were called active. The set was probably picked from earlier hits. Some of the results follow. Unmarked numbers belong to inactive results.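 How the source made its calls: active means mean inhibition over duplicate tests at 10 µM above 50%; inactive means the rest.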

Assay: ASC/caspase-1 reporter retest in S. cerevisiae at one dose, specificity check for NALP1 project (AID 488857)
Settings: S. cerevisiae ASC/Caspase-1, beta-galactosidase luminescence, 24 h; at 10 µM; hits give high values

Question: Which inhibition does the source give for `O=C(/C=C/c1cccs1)c1cc(Br)ccc1OC(=O)N1CCOCC1` here?
Answer: 45.4%

Question: Which inhibition does the source give for `Cc1cc(C)c(S(=O)(=O)Nc2cc(SCC(=O)O)c(O)c3ccccc23)cc1C` here?
Answer: 17.9%

Question: With `CCCCNC(=O)COC(=O)c1ccc(Cl)c(S(N)(=O)=O)c1` as the compound, how does the inhibition read?
Answer: 37.4%

Question: Which inhibition does the source give for `Cc1[nH][nH]c(=O)c1C(c1c(C)[nH][nH]c1=O)c1cn(Cc2ccc(Cl)c(Cl)c2)c2ccccc12` here?
Answer: 61.2% (active)

Question: For `Nc1[nH]c(=O)ncc1F`, which inhibition is on record?
Answer: 81.2% (active)

Question: Which inhibition does the source give for `CC(C)(C)C(=O)NC1CCN(S(=O)(=O)c2ccc(C(F)(F)F)cc2)CC1` here?
Answer: 23.1%

Question: With `COCCCNCCOc1cc(C(C)C)ccc1C` as the compound, how does the inhibition read?
Answer: 30.4%

Question: With `O=C(COc1ccc(CO)cc1Cl)Nc1ccc(F)cc1` as the compound, how does the inhibition read?
Answer: 38.2%

Question: For `N#C/C(=C/c1cccs1)c1nc2ccccc2[nH]1`, which inhibition is on record?
Answer: 98.2% (active)

Question: For `CC(C)Cc1nnc(NC(=O)CSc2nc(N)cc(=O)[nH]2)s1`, which inhibition is on record?
Answer: 25.6%

Question: With `CC1(O)N(Cc2ccccc2)C(=O)OC12CCCCC2` (centres undefined) as the compound, how does the inhibition read?
Answer: 45.9%

Question: With `O=C(CN1CCOCC1)Nc1ccccc1Sc1ccc(Cl)cc1` as the compound, how does the inhibition read?
Answer: 28.6%

Question: With `CCOP(=O)(C1=C(O)C(=O)C(C(C)(C)C)=CC1=O)c1ccccc1` (centres undefined) as the compound, how does the inhibition read?
Answer: 38.8%

Question: Which inhibition does the source give for `CCNc1c(C(=O)O)ccc2c1C(=O)c1ccccc1C2=O` here?
Answer: 39.5%

Question: For `O=C(c1ccc(Br)s1)N1CCN(C/C=C/c2ccccc2)CC1`, which inhibition is on record?
Answer: 55.4% (active)

Question: For `O=[N+]([O-])c1ccc(-c2ccn[nH]2)o1`, which inhibition is on record?
Answer: 36%

Question: For `O=C(NC(Cc1c[nH]c2ccccc12)C(=O)O)/C(=C\c1ccc2c(c1)OCO2)NC(=O)c1ccccc1` (centres undefined), which inhibition is on record?
Answer: 28.8%

Question: Which inhibition does the source give for `c1cnc2c(c1)ccc1cccnc12` here?
Answer: 84.1% (active)

Question: For `OCCCN=c1cc(-c2ccccc2)oc2ccc(Cl)cc12`, which inhibition is on record?
Answer: 49.8%

Question: For `O=[N+]([O-])c1ccc(OCC(O)CN2CCN(c3ccccc3F)CC2)cc1` (centres undefined), which inhibition is on record?
Answer: 51.8% (active)

Question: With `COC(=O)c1c(N)c(C#N)c2n1CCCCC2` as the compound, how does the inhibition read?
Answer: 37.8%

Question: For `Cc1cccc(/C(N)=N/OC(=O)c2ccc3c(c2)OCO3)c1`, which inhibition is on record?
Answer: 55.8% (active)

Question: For `Cc1cc(Cl)c(OCCOCCN2CCC(C)CC2)c(Br)c1`, which inhibition is on record?
Answer: 53.7% (active)

Question: For `O=C(C(Cc1ccccc1)n1cccc1)N1CCN(c2ccccc2)CC1` (centres undefined), which inhibition is on record?
Answer: 49.2%

Question: For `CC1=C(OC(=O)c2ccc(Br)cc2)C(C)(C)C(c2ccccc2)OC1=O` (centres undefined), which inhibition is on record?
Answer: 22%

Question: Which inhibition does the source give for `OC(CNCCC1C=Nc2ccccc21)Cn1c2ccc(Cl)cc2c2cc(Cl)ccc21` (centres undefined) here?
Answer: 53.8% (active)

Question: With `CC(C)Sc1nnc([C@H](Cc2ccccc2)NC(=O)OC(C)(C)C)o1` as the compound, how does the inhibition read?
Answer: 41.7%

Question: Which inhibition does the source give for `CCN1CCN(c2cc3c(cc2F)c(=O)c(C(=O)O)cn3C2CC2)CC1` here?
Answer: 36.3%

Question: For `CCOC(=O)N1CCN(c2c(NCCOC)c(=O)c2=O)CC1`, which inhibition is on record?
Answer: 32.5%

Question: With `Cc1ccc(OCCCCN(C)Cc2ccccc2)c(Br)c1` as the compound, how does the inhibition read?
Answer: 54.8% (active)

Question: Which inhibition does the source give for `O=C(Cc1cccs1)Nc1nc(-c2ccc(F)cc2F)cs1` here?
Answer: 74.7% (active)

Question: For `O=C(Nc1ccc(C#Cc2ccccc2)cc1)C1CC1`, which inhibition is on record?
Answer: 73.2% (active)

Question: Which inhibition does the source give for `CCOC(=O)c1c(C)n(C)c2ccc(OC)c(NC(=O)CN3CCN(C4CCCCC4)CC3)c12` here?
Answer: 21.6%

Question: Which inhibition does the source give for `Clc1ccc(OCCCNCc2ccccc2)c2ccccc12` here?
Answer: 53.2% (active)

Question: With `Cc1ccc(NC(=O)Cn2cccc2)c(C)c1` as the compound, how does the inhibition read?
Answer: 28.5%

Question: With `COc1ccc(NC(=O)CC2Sc3ncnn3C2=O)cc1` (centres undefined) as the compound, how does the inhibition read?
Answer: 75.8% (active)

Question: With `O=C(Nc1ccc2c(c1)Cc1ccccc1-2)c1ccncc1` as the compound, how does the inhibition read?
Answer: 74.5% (active)

Question: For `CCN(CC)CCN1C(=O)c2ccccc2NC1c1ccc(N(C)C)cc1` (centres undefined), which inhibition is on record?
Answer: 31.9%

Question: Which inhibition does the source give for `CCCCCCC(=O)N(O)C1CC(=O)N(Cc2ccccc2)C1=O` (centres undefined) here?
Answer: 27.9%

Question: For `O=C(C[n+]1ccc(C(=O)N/N=C/c2ccc(OCc3ccccc3)cc2)cc1)c1ccccc1`, which inhibition is on record?
Answer: 54.6% (active)

Question: Which inhibition does the source give for `CN(Cc1ccccc1)C(=O)c1ccc([N+](=O)[O-])o1` here?
Answer: 41.7%

Question: For `COc1ccccc1OCCCCN1CCN(c2ccccc2OC)CC1`, which inhibition is on record?
Answer: 21.9%

Question: Which inhibition does the source give for `CC(=O)c1ccc(NC(=O)/C=C/c2ccc(C)cc2)cc1` here?
Answer: 60.4% (active)

Question: With `N#C/C(=C\c1ccc([N+](=O)[O-])o1)c1nc2ccccc2[nH]1` as the compound, how does the inhibition read?
Answer: 20.7%

Question: With `CC(=O)c1ccc(NC(=O)Nc2ccc(Cl)cc2)cc1` as the compound, how does the inhibition read?
Answer: 44.4%

Question: With `COC(=O)c1ccc(NC(=O)c2ccccc2N(C)S(=O)(=O)c2ccccc2)cc1` as the compound, how does the inhibition read?
Answer: 55.2% (active)

Question: For `O=C(NC1=NCCS1)c1ccc(Cl)s1`, which inhibition is on record?
Answer: 53% (active)

Question: Which inhibition does the source give for `COc1cc(/C=C2\SC(=Nc3ccc(F)cc3)N(c3ccc(F)cc3)C2=O)ccc1OCC(=O)O` here?
Answer: 31.9%

Question: Which inhibition does the source give for `COc1ccc(C(=O)/C=C/Nc2ccc([N+](=O)[O-])cc2C)c(OC)c1` here?
Answer: 28.5%

Question: With `O=C(Oc1cccc2cccnc12)c1ccc(N2C(=O)C3C4CCC(C4)C3C2=O)cc1` (centres undefined) as the compound, how does the inhibition read?
Answer: 31.9%

Question: For `CC1CCN(Cc2ccc(-c3nn[nH]n3)cc2)CC1`, which inhibition is on record?
Answer: 39.5%

Question: With `O=S(=O)(CC(CN1CCCCC1)N1CCCCC1)c1ccc2ccccc2c1` (centres undefined) as the compound, how does the inhibition read?
Answer: 59.8% (active)

Question: For `CCCCNCCOCCOc1ccccc1-c1ccccc1`, which inhibition is on record?
Answer: 55.2% (active)

Question: For `Cc1cccc(/C(N)=N/OC(=O)c2cccc3ccccc23)c1`, which inhibition is on record?
Answer: 52.9% (active)

Question: For `CCOC(=O)Nc1cccc(Nc2ccccc2)c1`, which inhibition is on record?
Answer: 59.8% (active)

Question: For `O=C(CN1CCN(c2cccc(Cl)c2)CC1)Nc1ccc(S(=O)(=O)N2CCOCC2)cc1`, which inhibition is on record?
Answer: 33.4%

Question: For `Cc1ccc2nc(Cl)c(C3CC(c4cccs4)=NN3C(=O)CCCC(=O)O)cc2c1` (centres undefined), which inhibition is on record?
Answer: 30.2%

Question: For `Cc1ccc(NC(=O)/C=C\C(=O)NCC(=O)O)cc1C`, which inhibition is on record?
Answer: 39%

Question: For `Cn1c2ccccc2c(=O)c2c(=O)n(C3CCCCCC3)c(C3CCCCC3)nc21`, which inhibition is on record?
Answer: 53.2% (active)

Question: With `O=c1sc(Nc2ccccc2)nc2ccsc12` as the compound, how does the inhibition read?
Answer: 77.2% (active)

Question: Which inhibition does the source give for `CC1CCN(CCOc2ccc(OCc3ccccc3)cc2)CC1` here?
Answer: 59.3% (active)

Question: For `O=C(O)c1ccc(S(=O)(=O)/N=C2\C=C(Nc3ccccc3F)C(=O)c3ccccc32)cc1`, which inhibition is on record?
Answer: 100% (active)

Question: With `O=C(CN1C(=O)C2C3C=CC(C3)C2C1=O)NCCc1ccccc1` (centres undefined) as the compound, how does the inhibition read?
Answer: 23.8%

Question: With `Cc1ccc(NCC(=O)Nc2c(C)n(C)n(-c3ccccc3)c2=O)cc1S(=O)(=O)N(C)C` as the compound, how does the inhibition read?
Answer: 10.7%
